The record followed here is PubChem BioAssay (Tox21).

Experiment [1] can be described thus: qHTS assay to identify small molecule antagonists of the thyroid receptor (TR) signaling pathway - cell viability counter screen (AID 743064). Further: nearly all actives have a fitted effect of over 50% in size. Further: potency means the concentration at half of the fitted maximal effect. Summed up: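 Same-well viability check: GH3.TRE-Luc cells stimulated with 1 nM T3 alongside test compound for 23.5 h, followed by CellTiter-Fluor fluorescence.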
Experiment [2] can be described thus: qHTS assay to identify small molecule antagonists of the estrogen receptor alpha (ER-alpha) signaling pathway - cell viability counter screen (AID 743074; calls by dose curve; further: nearly all actives have a fitted effect of over 45% in size). On the technique in general: Quantitative high-throughput screening tests each substance at several concentrations.
Experiment [3] in a line: qHTS assay to identify small molecule antagonists of the estrogen receptor alpha (ER-alpha) signaling pathway using the BG1 cell line - cell viability counter screen (AID 743081).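 Further: compound given together with 17beta-estradiol as the ER stimulus; series mostly up to about 70 µM; nearly all actives have a fitted effect of over 45% in size.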
For the next experiment, the target named is Aromatase (Homo sapiens) (UniProt P11511). Description: qHTS assay to identify aromatase inhibitors (AID 743083). Further: nearly all actives have a fitted effect of over 55% in size. Further: potency means the concentration at half of the fitted maximal effect.
Chain of Aromatase (Homo sapiens) (P11511 whole entry, looked up): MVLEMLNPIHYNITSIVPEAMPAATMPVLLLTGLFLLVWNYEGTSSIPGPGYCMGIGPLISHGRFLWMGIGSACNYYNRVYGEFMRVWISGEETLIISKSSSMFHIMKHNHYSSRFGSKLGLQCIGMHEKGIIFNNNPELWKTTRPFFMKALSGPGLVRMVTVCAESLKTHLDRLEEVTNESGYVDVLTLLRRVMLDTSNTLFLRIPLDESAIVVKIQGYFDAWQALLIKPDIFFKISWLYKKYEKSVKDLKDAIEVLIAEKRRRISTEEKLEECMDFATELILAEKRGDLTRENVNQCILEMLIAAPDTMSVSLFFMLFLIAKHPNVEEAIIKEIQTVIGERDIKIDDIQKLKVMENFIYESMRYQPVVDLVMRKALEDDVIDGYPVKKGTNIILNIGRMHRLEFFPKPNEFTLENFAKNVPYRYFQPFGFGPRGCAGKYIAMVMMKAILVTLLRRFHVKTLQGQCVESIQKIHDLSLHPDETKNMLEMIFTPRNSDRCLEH
A short description of experiment [4]: qHTS assay to identify aromatase inhibitors - cell viability counter screen (AID 743084).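 Further: cells stimulated with testosterone during compound exposure; nearly all actives have a fitted effect of over 55% in size.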
The target in experiment [5] is Aryl hydrocarbon receptor (Homo sapiens) (UniProt P35869). Description: qHTS assay to identify small molecule that activate the aryl hydrocarbon receptor (AhR) signaling pathway (AID 743085). Further: nearly all actives have a fitted effect of over 15% in size. Further: potency means the concentration at half of the fitted maximal effect.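 On activation: HG2L7.5c1 human HepG2 liver cells with stably integrated DRE-driven firefly reporter; series mostly up to about 70 µM.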 Summed up: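 Reporter assay in engineered HepG2 line HG2L7.5c1, whose plasmid carries twenty dioxin responsive elements upstream of firefly luciferase. Treatment lasted 24 h at 37C; ONE-Glo luminescence gauged induction.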
Chain of Aryl hydrocarbon receptor (Homo sapiens) (P35869 whole entry, looked up): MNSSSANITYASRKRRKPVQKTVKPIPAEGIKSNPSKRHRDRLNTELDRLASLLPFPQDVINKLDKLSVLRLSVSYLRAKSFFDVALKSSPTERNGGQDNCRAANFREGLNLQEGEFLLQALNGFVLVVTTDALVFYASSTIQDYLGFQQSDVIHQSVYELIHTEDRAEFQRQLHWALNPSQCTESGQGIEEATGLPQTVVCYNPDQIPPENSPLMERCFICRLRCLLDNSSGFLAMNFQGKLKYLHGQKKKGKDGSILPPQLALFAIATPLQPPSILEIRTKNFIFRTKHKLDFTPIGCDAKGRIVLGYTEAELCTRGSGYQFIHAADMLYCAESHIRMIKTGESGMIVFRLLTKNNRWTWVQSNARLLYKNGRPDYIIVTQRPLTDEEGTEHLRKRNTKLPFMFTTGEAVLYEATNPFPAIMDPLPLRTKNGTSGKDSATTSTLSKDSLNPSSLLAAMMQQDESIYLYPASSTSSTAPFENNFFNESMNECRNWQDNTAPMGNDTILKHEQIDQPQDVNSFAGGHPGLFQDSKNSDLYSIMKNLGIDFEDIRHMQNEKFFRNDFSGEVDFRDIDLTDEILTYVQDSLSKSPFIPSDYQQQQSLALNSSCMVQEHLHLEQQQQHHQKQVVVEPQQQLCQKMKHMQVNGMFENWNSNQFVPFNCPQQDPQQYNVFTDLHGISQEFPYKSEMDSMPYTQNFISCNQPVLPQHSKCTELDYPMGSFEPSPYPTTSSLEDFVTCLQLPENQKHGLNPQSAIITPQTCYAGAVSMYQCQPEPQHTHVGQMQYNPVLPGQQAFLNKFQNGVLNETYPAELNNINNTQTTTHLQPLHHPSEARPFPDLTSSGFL

Experiment [6] is described as follows: qHTS assay to identify small molecule that activate the aryl hydrocarbon receptor (AhR) signaling pathway - cell viability counter screen (AID 743086).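 Further: HepG2 liver cells carrying the AhR DRE luciferase reporter; series mostly up to about 70 µM; nearly all actives have a fitted effect of over 45% in size.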 In outline: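 HepG2-AhR-luc (HG2L7.5c1) cells, 4000/well, treated 24 h at 37 C with compound; viability measured as CellTiter-Fluor fluorescence after 30 min in the same wells as the luciferase read.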
Experiment [7] addresses Peroxisome proliferator-activated receptor gamma (Homo sapiens) (UniProt P37231). The experiment in a line: qHTS assay to identify small molecule agonists of the peroxisome proliferator-activated receptor gamma (PPARg) signaling pathway (AID 743094; active means well fitted activation curve with a large enough effect in the signal ratio in the repeat runs, not every such curve was filed as active; inconclusive means weak or mixed curves, or effect the other way; inactive means no such curve, though single readings can be large or run the other way; the % refers to the signal ratio). Summed up: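 Cells from the PPARg UAS-bla HEK293H line are plated and incubated 5 h at 37C. Compounds in DMSO are pinned in and left 17 h at 37C. LiveBLAzer B/G substrate is then added for 1 h at room temperature before fluorescence is measured.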

Experiment [8] is described as follows: qHTS assay to identify small molecule antagonists of the peroxisome proliferator-activated receptor gamma (PPARg) signaling pathway - cell viability counter screen (AID 743194). Further: nearly all actives have a fitted effect of over 55% in size. In outline:
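Cytotoxicity counter screen in PPARg-bla HEK293H cells, same wells as reporter assay. Compounds plus 50 nM rosiglitazone (final) for 17 h at 37 C, then viability read by CellTiter-Glo luminescence.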

The nature of experiment [9]: qHTS assay for small molecule agonists of the antioxidant response element (ARE) signaling pathway - cell viability counter screen (AID 743203; calls by dose curve; further: nearly all actives have a fitted effect of over 55% in size; further: potency means the concentration at half of the fitted maximal effect). Summed up:
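Cytotoxicity was tested in parallel with the ARE reporter screen. ARE-bla HepG2 cells were exposed to compounds for 16 hrs, and viability was taken from CellTiter-Glo luminescence.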

Experiment [10] can be described thus: qHTS assay for small molecule activators of the heat shock response signaling pathway - cell viability counter screen (AID 743209). Further: nearly all actives have a fitted effect of over 50% in size. Summed up: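 Cytotoxicity counter screen run in parallel with the HSE beta-lactamase reporter, using the same wells. HeLa HSE-bla cells received compound for 5 h at 37 C; ATP-based CellTiter-Glo luminescence was measured after 30 min at room temperature.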

The nature of experiment [11]: qHTS assay for small molecule activators of the heat shock response signaling pathway (AID 743210; active means well fitted activation curve with a large enough effect in the signal ratio in the repeat runs, with a control signal flat, not every such curve was filed as active; inconclusive means weak or mixed curves; the % refers to the signal ratio;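 further: HeLa cells with beta-lactamase reporter driven by heat shock elements; series mostly up to about 63 µM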). Summed up:
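Following overnight attachment, HSE-bla HeLa cells received test compounds for 5 h at 37 C; beta-lactamase activity was then detected via FRET substrate fluorescence.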

Experiment [12] concerns the target Estrogen receptor (Homo sapiens) (UniProt P03372). The experiment in a line: qHTS assay to identify small molecule antagonists of the estrogen receptor alpha (ER-alpha) signaling pathway (AID 743069; active means well fitted curve in the direction sought with a large enough effect in the signal ratio in the repeat runs, not every such curve was filed as active; inconclusive means weak or mixed curves, or effect the other way; inactive means no such curve, though single readings can be large or run the other way; the % refers to the signal ratio; further: potency means the concentration at half of the fitted maximal effect). Summed up: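 In this cell-based reporter format, GripTite HEK293 cells harbouring ER-alpha-UAS-bla were grown overnight with 2% charcoal-stripped FBS, dosed with DMSO-dissolved compounds, then challenged with 17beta-estradiol. After 18 hr at 37C, beta-lactamase activity was detected by FRET fluorescence.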

For experiment [13] the target is unchanged. Description: qHTS assay to identify small molecule agonists of the estrogen receptor alpha (ER-alpha) signaling pathway (AID 743075; calls by dose curve; further: potency means the concentration at half of the fitted maximal effect).
Experiment [14] has the same target. The experiment in a line: qHTS assay to identify small molecule agonists of the estrogen receptor alpha (ER-alpha) signaling pathway using the BG1 cell line (AID 743079). Further: nearly all actives have a fitted effect of over 20% in size. Further: potency means the concentration at half of the fitted maximal effect.
The nature of experiment [15]: qHTS assay to identify small molecule antagonists of the estrogen receptor alpha (ER-alpha) signaling pathway using the BG1 cell line (AID 743080; calls by dose curve;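 further: BG1 cells stimulated with 17beta-estradiol alongside compound; nearly all actives have a fitted effect of over 25% in size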; further: potency means the concentration at half of the fitted maximal effect). Summed up: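 Quantitative HTS on the Tox21 10K library: BG1 cells with endogenous ER-alpha and ERE-luciferase reporter, 17beta-estradiol stimulation, 21.5 h compound exposure, luminescence endpoint with parallel fluorescence cytotoxicity counter-read.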

Experiment [16] can be described thus: qHTS assay to identify small molecule antagonists of the thyroid receptor (TR) signaling pathway (AID 743065). Further: nearly all actives have a fitted effect of over 55% in size. Further: potency means the concentration at half of the fitted maximal effect. In outline:
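GH3.TRE-Luc rat pituitary cells (two TREs driving luciferase) were dosed with compound, then stimulated with 1 nM T3 (final) for 23.5 h at 37 C. ONE-Glo luminescence was the read-out, with CellTiter-Fluor fluorescence as the cytotoxicity counter-screen.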

For experiment [17], the system named is thyroid hormone receptor (rat, GH3 cells). Description: qHTS assay to identify small molecule agonists of the thyroid receptor (TR) signaling pathway (AID 743066; calls by dose curve).
The target in experiment [18] is Peroxisome proliferator-activated receptor gamma (Homo sapiens) (UniProt P37231). The experiment in a line: qHTS assay to identify small molecule antagonists of the peroxisome proliferator-activated receptor gamma (PPARg) signaling pathway (AID 743191; calls by dose curve; further: series mostly up to about 63 µM; nearly all actives have a fitted effect of over 30% in size). Summed up: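 GeneBLAzer PPARg UAS-bla HEK293H cells, 5 h post-plating, exposed to compounds 17 h at 37C. LiveBLAzer B/G FRET substrate added for 1 h at room temperature; beta-lactamase reporter read by fluorescence intensity.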
Chain of Peroxisome proliferator-activated receptor gamma (Homo sapiens) (P37231 whole entry, looked up): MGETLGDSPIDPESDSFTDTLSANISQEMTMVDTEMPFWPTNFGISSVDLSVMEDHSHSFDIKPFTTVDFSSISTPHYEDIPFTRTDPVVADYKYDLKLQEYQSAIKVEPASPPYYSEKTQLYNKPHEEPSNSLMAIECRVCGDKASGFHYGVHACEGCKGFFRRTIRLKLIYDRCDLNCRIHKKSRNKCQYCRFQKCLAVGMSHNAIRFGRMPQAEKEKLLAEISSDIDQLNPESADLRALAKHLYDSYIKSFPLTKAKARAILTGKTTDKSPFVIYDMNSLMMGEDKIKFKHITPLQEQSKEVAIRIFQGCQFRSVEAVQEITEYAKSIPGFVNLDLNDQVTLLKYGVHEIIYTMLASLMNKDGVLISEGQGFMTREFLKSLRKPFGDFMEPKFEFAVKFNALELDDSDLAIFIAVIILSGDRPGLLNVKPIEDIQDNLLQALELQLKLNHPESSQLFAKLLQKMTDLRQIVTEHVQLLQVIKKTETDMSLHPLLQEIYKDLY

The nature of experiment [19]: qHTS assay for small molecule agonists of the antioxidant response element (ARE) signaling pathway (AID 743202; active means well fitted activation curve with a large enough effect in the signal ratio in the repeat runs, not every such curve was filed as active; inconclusive means weak or mixed curves, or effect the other way; inactive means no such curve, though single readings can be large or run the other way; the % refers to the signal ratio). Summed up: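 HepG2 ARE-bla cells; 16 h treatment at 37 C; FRET-based beta-lactamase fluorescence read after 2 h substrate incubation at room temperature.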

Calls of active or inactive are those of the source. Unless noted, the call rests on the fitted dose curve; in most records, active means well fitted curve in the direction sought with a large enough effect in the repeat runs; inconclusive means weak or mixed curves; inactive means no such curve, though single readings can be large; an effect the other way counts as inactive or inconclusive.

Chain of Estrogen receptor (Homo sapiens) (P03372 whole entry, looked up): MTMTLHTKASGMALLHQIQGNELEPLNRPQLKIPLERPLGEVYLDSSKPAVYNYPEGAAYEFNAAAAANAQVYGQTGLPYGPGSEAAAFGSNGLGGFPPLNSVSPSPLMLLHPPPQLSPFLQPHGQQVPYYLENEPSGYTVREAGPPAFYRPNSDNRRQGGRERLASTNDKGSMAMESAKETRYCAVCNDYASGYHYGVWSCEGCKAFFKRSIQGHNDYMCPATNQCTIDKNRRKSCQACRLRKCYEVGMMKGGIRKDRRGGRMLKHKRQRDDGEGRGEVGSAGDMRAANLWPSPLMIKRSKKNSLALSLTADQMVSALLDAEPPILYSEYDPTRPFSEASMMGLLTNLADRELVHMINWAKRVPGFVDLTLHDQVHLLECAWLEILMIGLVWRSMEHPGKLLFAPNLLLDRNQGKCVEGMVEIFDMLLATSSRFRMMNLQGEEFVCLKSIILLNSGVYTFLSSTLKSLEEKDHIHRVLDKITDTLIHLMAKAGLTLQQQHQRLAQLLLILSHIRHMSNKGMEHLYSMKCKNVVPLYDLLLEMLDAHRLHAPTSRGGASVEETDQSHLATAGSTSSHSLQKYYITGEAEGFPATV

For the molecule `CCCC(=O)OCCc1ccccc1`, the Potency entry (in [1]; in experiment [2]; in experiment [3]; with Aromatase (Homo sapiens); in experiment [4]; in experiment [5]) was “inactive” in each case. Besides, the Potency result in experiment [6], in experiment [7], in [8], in experiment [9], in experiment [10] and in [11] was “inactive” in each case.

Turning to `COc1ccc2cc1Oc1ccc(cc1)C[C@H]1c3c(cc4c(c3Oc3cc5c(cc3OC)CCN(C)[C@@H]5C2)OCO4)CCN1C`, the Potency was 13.3 µM (active) in experiment [1] and 29.8 µM (active) in [9]. Besides, the Potency entry (in experiment [12]; in experiment [2]; in experiment [13]; in experiment [14]; in experiment [15]; with Aromatase (Homo sapiens)) was “inactive” in each case. Moreover, the Potency entry in [4], in experiment [5], in experiment [7], in experiment [10] and in experiment [11] was “inactive” in each case.

As for `O=S(=O)(O)c1ccccc1/C=C/c1ccc(-c2ccc(/C=C/c3ccccc3S(=O)(=O)O)cc2)cc1`, the Potency result (in experiment [16]; in experiment [2]; in [14]; in experiment [15]; in the experiment with Aromatase (Homo sapiens); in [5]) was “inactive” throughout. In addition, the Potency entry in experiment [8], in experiment [9] and in experiment [10] was “inactive” in each case. For the same molecule, in experiment [17], the molecule was classed as inactive.

`C#C[C@]1(OC(C)=O)CC[C@H]2[C@@H]3CCC4=C/C(=N/O)CC[C@@H]4[C@H]3CC[C@@]21CC`: the Potency in experiment [16] is 21.1 µM (active); in [13] it was 0.952 µM [inconclusive] (active); in [14], 0.106 µM (active); with Aromatase (Homo sapiens), 23.7 µM (active); in experiment [9] it was 29.8 µM (active). In addition, the Potency result in [2], in experiment [15], in experiment [3], in [5] and in experiment [6] was “inactive” throughout.

For `Cc1c(C)c([N+](=O)[O-])c(C(C)(C)C)c([N+](=O)[O-])c1C`, the Potency result in experiment [12], in [13], in [14], in experiment [15], in experiment [3] and in experiment [4] was “inactive” throughout. Further, the Potency result in [5], in experiment [6], in experiment [7], in [9], in [10] and in experiment [11] was “inactive” each time.

Consider `CCC(C)n1ncn(-c2ccc(N3CCN(c4ccc(OC[C@H]5CO[C@](Cn6cncn6)(c6ccc(Cl)cc6Cl)O5)cc4)CC3)cc2)c1=O` (some centres undefined), for which the Potency result (in experiment [2]; in experiment [13]; in [3]; with Aromatase (Homo sapiens); in experiment [4]; in experiment [5]) was “inactive” in each case. Further, the Potency entry in experiment [6], in experiment [7], in [18], in experiment [8], in experiment [9] and in [10] was “inactive” in each case. The Potency in [15] is 13.3 µM (active).

On to `O=C(c1ccc(O)c(O)c1)c1ccc(O)cc1O`, for which the molecule was classed as inactive in experiment [17]. Moreover, the Potency in experiment [12] was 34.6 µM [inconclusive] (active); in [13] it was 3.46 µM [inconclusive] (active); in experiment [14], 3.85 µM (active); in experiment [5], 5.44 µM (active). Besides, the Potency result in experiment [2], in experiment [15], in experiment [4], in [7], in experiment [18] and in experiment [8] was “inactive” throughout. In addition, the Potency result in experiment [9] and in experiment [10] was “inactive” each time.

Take `CCCCCC/C=C\CCCCCCCC(=O)O`: the Potency result in experiment [12], in experiment [2], in experiment [13], in experiment [14], in experiment [15] and in experiment [3] was “inactive” in each case. Also, the Potency entry (with Aromatase (Homo sapiens); in [4]; in experiment [5]; in experiment [6]; in [8]; in [19]) was “inactive” throughout. Further, the Potency entry in experiment [9] was “inactive”.

Regarding `CN(C)CCN1CCN(c2cccc(Cl)c2)C1=O`, the Potency result in experiment [8], in experiment [19], in experiment [9], in experiment [10] and in [11] was “inactive” throughout.

Regarding `Cc1cc(C)c(/C=C2\C(=O)Nc3ccccc32)[nH]1`, in experiment [17], the call was inactive. Besides, in experiment [12], the Potency is 26.8 µM [inconclusive] (active). The Potency result (in [2]; in [14]; with Aromatase (Homo sapiens); in experiment [4]; in experiment [6]; in experiment [7]) was “inactive” in each case. Also, the Potency result in experiment [8], in experiment [10] and in experiment [11] was “inactive” throughout.

On to `O=S(=O)(O)c1ccc(Nc2nc(Nc3ccc(/C=C/c4ccc(Nc5nc(Nc6ccc(S(=O)(=O)O)cc6)nc(N(CCO)CCO)n5)cc4S(=O)(=O)O)c(S(=O)(=O)O)c3)nc(N(CCO)CCO)n2)cc1`, for which the Potency entry (in [16]; in experiment [14]; in experiment [15]; in the experiment with Aromatase (Homo sapiens); in experiment [5]; in experiment [8]) was “inactive” in each case. The Potency entry in experiment [10] was “inactive”. Moreover, in [17], the call was inactive.

For the molecule `C/C=C/C=C/COC(=O)C(C)C`, in experiment [17], the result was inactive. Further, the Potency result in experiment [2], in [3], in [5], in experiment [6], in experiment [8] and in [9] was “inactive” in each case. Also, in the experiment with Aromatase (Homo sapiens), the Potency was 68.6 µM (active).

For `CN(C)[C@@H](CCOc1cccc2ccccc12)c1ccccc1`, the Potency entry in experiment [10] was “inactive”.
